# Experimental data published in PubChem BioAssay AID434964 (The Scripps Research Institute Molecular Screening Center, 2010).
# The list shows a part of the results. A number with no mark means an inactive call. Calls of active or inactive are those of the source.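 How the source made its calls: active means average activation exceeds primary screen hit cutoff (cut at about 21% in these data); inactive means the rest.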
# Target: Vasopressin V1a receptor (Homo sapiens) (UniProt P37288)
# Assay: activators of vasopressin V1R in CHO cells – cell-based, Fluo-8 calcium fluorescence, confirmation (AID 434964);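 further: peak over basal fluorescence ratio during a 100 s FLIPR read; 0% = DMSO only wells and 100% = 3 nM vasopressin wells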
# Details: agonist, at 3 µM, stronger effect = higher value
# Vasopressin V1a receptor (Homo sapiens), sequence (P37288 whole entry, looked up): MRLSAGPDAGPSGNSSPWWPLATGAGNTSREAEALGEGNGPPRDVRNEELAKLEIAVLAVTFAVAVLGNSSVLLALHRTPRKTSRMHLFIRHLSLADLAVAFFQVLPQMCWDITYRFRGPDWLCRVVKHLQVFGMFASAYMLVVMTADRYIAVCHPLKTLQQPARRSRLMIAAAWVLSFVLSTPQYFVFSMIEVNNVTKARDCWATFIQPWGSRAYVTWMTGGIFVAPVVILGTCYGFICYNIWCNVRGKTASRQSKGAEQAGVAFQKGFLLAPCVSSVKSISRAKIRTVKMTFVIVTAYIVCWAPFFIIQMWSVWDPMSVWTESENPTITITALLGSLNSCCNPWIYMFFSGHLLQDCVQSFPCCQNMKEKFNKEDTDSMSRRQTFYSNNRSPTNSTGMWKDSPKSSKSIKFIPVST
row,Structure (SMILES),activation
1,CC1(C)S[C@@H]2[C@H](N=CN3CCCCCC3)C(=O)N2[C@H]1C(=O)O,0.2%
2,CCN(CC)c1ccc(/C=N/NC(=O)c2cnccn2)c(O)c1,10.5%
3,O=C(c1ccccc1)c1ccc(OCC(O)CN2CCCC2)cc1 (stereo not drawn),-0.08%
4,CCN(CC)c1ccc2cc(C(N)=O)/c(=N\NC(=O)c3ccncc3)oc2c1,21.7% (active)
5,Fc1cccc(Cl)c1COc1ccc(-c2nnco2)cc1,2.1%
6,O=C(CN1CCN(c2cccc(Cl)c2)CC1)Nc1ccc(S(=O)(=O)N2CCOCC2)cc1,3.06%
7,O=c1c2cc(Br)ccc2nc(-c2cccc(Cl)c2)n1O,31.8% (active)
8,Cc1cc(C)c(/C=C2\C(=O)Nc3ccccc32)[nH]1,40.5% (active)
